Source: PubChem BioAssay (Broad Institute)
Only a sample is shown.
aSyn 5UTR act = Activators working through SNCA 5'UTR binding (MLPCN). alpha-synuclein 5'UTR reporter, activators screen. activity score, % (tested at 7.5 µM), hits read low. hit rate 7.1% among 300,000. AID 1814; in the data active means activity score below about -60%
* = called active by the depositor.

SMILES	aSyn 5UTR act
CCc1ccc(-c2cc(C(=O)Nn3cnnc3)c3ccccc3n2)cc1	73.9
CCOc1ccc(-c2nnc(NC(=O)c3ccc(OCC(C)C)c(OC)c3)o2)cc1	58.5
O=C(CN1CCCC1)Nc1ccc(-c2nc3cc(NC(=O)CN4CCCC4)ccc3o2)cc1	-118.5*
COc1ccc(-c2nc(CCl)cs2)cc1	-142.4*
Cc1ccnc(Nc2nc(-c3sc(C)nc3C)cs2)c1	-160.6*
Cc1ccc(SCC(=O)Nc2cccc(-c3nnc(-c4ccco4)o3)c2)cc1	-144.1*
Fc1ccccc1-c1ccc(/C=N/Nc2nc3ccccc3[nH]2)o1	-216.8*
O=C(Nc1nc2ccsc2c(=O)s1)C1CCC1	-95.5*
COc1ccc2cc(C(=O)C3CCCN(C(=O)CCc4cnn(C)c4)C3)ccc2c1 (stereo unspecified)	-82.4*
CCCCNC(=O)Nc1nc2ccc(CC)cc2s1	-123.8*
CN(C)c1oc(/C=C/c2ccccc2)nc1C#N	-261.9*
O=c1c2[nH]c3ccccc3c2ncn1C1CCCCC1	-91.2*
NC(=O)c1c(NC(=O)c2ccco2)sc2c1CCC2	-276.9*
O=C(Nc1nc(-c2cccs2)cs1)c1ccc(S(=O)(=O)N2CCCC2)cc1	-95.7*
O=C1C(Nc2ccccc2)=C(NS(=O)(=O)c2ccccc2)C(=O)c2ccccc21	-74.8*
CC(C)c1ccc(NC(=S)NCc2cccs2)cc1	-85.7*
CC(C)(C)C(=O)N1CCc2cc(-c3csc(N)n3)ccc21	65.6
O=C(/C=C/c1ccco1)Nc1cccnc1	-122.1*
CCCCCCCn1c2c(c(=N)c3ccccc31)CCC2	79.4
COC(=O)CSc1nc(-c2ccccc2)cc(-c2ccco2)c1C#N	-63.8*
CCCCN(C(=O)NC(=O)Nc1cccc(C)c1C)S(C)(=O)=O	-92.0*
Cc1cc(C(=O)N/N=C\c2cc(C(C)(C)C)ccc2O)n[nH]1	74.7
CC1(C)N=C(N)N=C(N)N1c1ccccc1	99.1
C=CCn1c(=S)[nH]c2cc(-c3ccccc3)sc2c1=O	-76.9*
Cc1ccc(NC(=O)c2cc3ccccc3o2)nc1	-94.6*
SMILES	aSyn 5UTR act
Cc1ccc(/C=C/C(=O)Nc2ccc(N(C)C)cc2)o1	-193.3*
COc1ccc(-n2nc([N+](=O)[O-])c(=NCCC3=CCCCC3)n2O)cc1	-81.8*
Cc1c(C(=O)OCC(C)C)[nH]c2c1C(=O)CC(c1ccco1)C2 (stereo unspecified)	69.9
COc1cccc(-c2nnc(NC(=O)C(C)C)o2)c1	-67.2*
CCOc1ccc(C(=O)NC2=NCCS2)cc1	-84.5*
COc1cc2ccccc2cc1C(=O)NC(=S)Nc1cccc(C(=O)O)c1	-91.4*
Cc1ccccc1-n1c(C)cc(/C=N/Nc2ccc([N+](=O)[O-])cn2)c1C	-75.8*
Cc1occc1C(=O)Nc1ccc2c(c1)OCO2	-144.4*
CCN(CC)Cc1c(C(=O)N/N=C/c2ccc(OCc3ccccc3C)cc2)nnn1-c1nonc1N	-86.6*
c1ccc(-c2cc(N3CCCCCC3)n[nH]2)cc1	-73.7*
C/C(=N\NC(=O)CCCNc1ccc(C)cc1)c1ccccn1	78.3
Cc1cc2cc(NC(=O)c3ccco3)ccc2[nH]1	-141.2*
CCOC(=O)N1CCN(C(=O)c2cc(COc3cccc(C(F)(F)F)c3)on2)CC1	-92.1*
CC(C)Cc1nnc(NC(=O)C23CC4CC(CC(C4)C2)C3)s1	-102.5*
COc1ccccc1NC(=O)Nc1ccc(CC#N)cc1	-115.4*
Cc1cccc2c1-c1sc(C(=O)Nc3nccs3)cc1CO2	-213.2*
Cc1cccc(Nc2ccc(NCc3ccccc3)nn2)c1	-110.4*
O=C(Nc1ccc(NC(=O)c2cc3ccccc3o2)cc1)c1ccc2c(c1)OCCO2	71.5
COc1cc(SC)ccc1C(=O)Nc1ccc(Cl)cn1	99.7
Cc1cc(N2CCN(C)CC2)ccc1NC(=O)c1c2c(nc3ccccc13)CCN(Cc1ccccc1)C2	91.6
CC1CCN(c2c(NCc3ccc(C(=O)N4CCc5ccccc54)cc3)c(=O)c2=O)CC1	88.0
O=C(CSc1nnc(NC(=O)c2ccccc2F)s1)NCc1ccc(F)cc1	-83.8*
C/C(=N\NC(=O)c1cc(C)[nH]n1)c1ccc(-c2ccccc2)cc1	-77.9*
Oc1c(Br)cc(C=Nc2ccc3nc(-c4ccccc4)[nH]c3c2)c(O)c1Br	-124.2*
COc1cccc(NC(=O)c2ccc3nc(C)sc3c2)c1	-238.7*
SMILES	aSyn 5UTR act
Cc1cccc(NS(=O)(=O)c2ccc(NC(=O)CN(c3cc([N+](=O)[O-])ccc3C)S(C)(=O)=O)cc2)c1	101.0
O=C(Nc1cccc2ccccc12)N1N=CCC1c1ccccc1 (stereo unspecified)	-89.3*
CCOc1ccc(C(=O)COC(=O)Cc2n[nH]c(=O)c3ccccc23)cc1	-87.2*
COC(=O)CSc1nc(-c2cccs2)ccc1C#N	-305.4*
COc1ccc2c(c1)CC/C2=N\OC(=O)c1cccc(C)c1	-229.7*
Cc1ccc(NC(=O)c2ccccn2)c(Br)c1	-103.3*
Cc1cccc(-c2noc(-c3cc4ccccc4oc3=O)n2)c1	-157.7*
CC(=O)c1cccc(NC(=S)NC(=O)c2cccc(Cl)c2)c1	-159.7*
COCCn1c(COc2ccc(OC)cc2)nc2ccccc21	-82.1*
CCOC(=O)C(C)On1c(-c2ccc(Cl)cc2)nc2ccc([N+](=O)[O-])cc21 (stereo unspecified)	-175.8*
Oc1ccc(Br)cc1-c1cc(-c2ccccc2F)[nH]n1	-74.2*
c1ccc2c(c1)oc1c(Nc3ccc(CN4CCOCC4)cc3)ncnc12	-101.7*
NC(=O)c1ccsc1NC(=O)c1coc2ccccc2c1=O	-156.2*
CCC(CC)NC(=O)/C=C/c1ccccc1Cl	-100.0*
Cc1nc(NC(=O)c2ccc(Br)o2)sc1C	-129.4*
COc1nc(-c2ccccc2)ccc1-c1noc(-c2cccs2)n1	-198.0*
COc1ccc(-n2c(C)cc(-c3cn4cccc(C)c4n3)c2C)cc1	-78.8*
Cc1nnc(NC(=O)C2COc3ccccc3O2)s1 (stereo unspecified)	-118.3*
CCOC(=O)c1cnc2c(-c3ccc(Cl)cc3)cnn2c1C	-97.6*
CCC(=O)Nc1cc(NC(=O)CSc2ncc(-c3ccc(F)cc3)n2Cc2ccco2)ccc1C	-225.7*
COc1ncccc1-c1nnn(-c2ccc(Cl)c(Cl)c2)n1	-169.0*
N#C/C(=C(/O)c1ccc(Cl)cc1)c1nc2ccccc2[nH]1	-67.3*
CCNc1nc(-c2ccc(OC(F)F)cc2)c(C)s1	-72.0*
CN(C(=O)/C=C/c1ccc2c(c1)OCO2)c1ccccc1	-89.4*
CCOc1ccc(Oc2ccc(C(F)(F)F)cc2N)cc1	-87.0*
SMILES	aSyn 5UTR act
O=c1c(-c2cnn(-c3ccccc3)c2)coc2cc(O)ccc12	-155.6*
Nc1nnc(C(=O)c2ccccc2N)s1	-123.1*
Cc1nn(-c2ccccc2)c(/N=C/c2ccccc2O)c1-c1ccccc1	-175.9*
c1ccc(OCc2nc3ccccc3[nH]2)cc1	-152.6*
CCOC(=O)C1CCN(C(=O)/C=C/c2ccc3c(c2)OCO3)CC1	-74.0*
Cc1occc1C(=O)N/N=C/C=C/c1ccc(N(C)C)cc1	-129.2*
COc1ccccc1-c1nnc(SCC(=O)N2CCOCC2)o1	-85.3*
COc1ccc2c(/C=N/Nc3ccc(C(=O)O)cc3)c[nH]c2c1	-134.8*
CC(=O)c1ccc(NC(=O)c2cc3ccccc3o2)cc1	-128.3*
COc1ccc(C(=O)CC(=O)c2ccc(F)cc2)cc1	-165.4*
